The entries come from a sample that favours hits as a whole.
Pf apPOL inh = Pf-apPOL DNA polymerase inhibition; AID 1794808; Recombinant Pf-apPOL, molecular beacon fluorescence, 1.5 h; inhibition, % at 10 µM; 0.25% of 210,000 active
mHTT CaM bind = mHTT-calmodulin interaction abrogation; P42858; AlphaScreen His-mHTT/GST-CaM binding, luminescence; inhibition, % at 15 µM; 3.6% of 190,000 active; AID 1671202;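 note: 0% = both proteins with DMSO and 100% = one protein alone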
* = called active by the depositor; i = inactive; . = no result shown. Cut-off read from the data, not from the text of the source: active = inhibition above about 50%; inactive = the rest.

SMILES	Pf apPOL inh	mHTT CaM bind
COc1cccc(-c2nc(-c3ccc4ncn(C)c4c3)no2)c1	-6	-8
CCCCC(=O)NC(c1ccc(N(C)C)cc1)c1ccc2cccnc2c1O (stereo not drawn)	1	100*
O=[N+]([O-])c1ccc2nc(Nc3ccc(Cl)c(Cl)c3)c(Nc3ccc(Cl)c(Cl)c3)nc2c1	.	-3
O=C(O)c1ccc2c(c1)C1C=CCC1C(c1cccc([N+](=O)[O-])c1)N2 (stereo not drawn)	-2	85*
CCOc1ccc(S(=O)(=O)N=C2C=CC(=O)C(Br)=C2)cc1	-5	73*
O=C(c1ccco1)N1CCC(OCc2nc(-c3cccnc3)no2)CC1	-7	5
CC(=O)N1CCC2(CC1)N=C(c1ccccc1O)CC(c1ccc(C(C)C)cc1)N2 (stereo not drawn)	-5	7
COc1ccc(OC)c(S(=O)(=O)c2ccc([N+](=O)[O-])cc2Cl)c1	-10	.
CCC1=NN(C(=O)c2ccc([N+](=O)[O-])cc2)C(O)(c2ccccc2)C1 (stereo not drawn)	-3	48
COc1ccc(Cl)cc1N1CCN(Cc2ccc(C(=O)N3CCCC3)o2)CC1	-2	-2
Cc1cccc(-c2noc(C3CCCN3C(=O)COc3ccc(Cl)cc3C)n2)c1 (stereo not drawn)	-4	76*
COc1cccc(C2CC(c3cc(C)ccc3C)=NN2C(=O)CN2CCOCC2)c1 (stereo not drawn)	-8	47
COc1ccc(C2C3=C(CCCC3=O)NC3=C2C(=O)c2ccccc23)cc1 (stereo not drawn)	-2	61*
O=C(NCC(=O)N1CCCc2ccccc21)c1cccs1	-1	-3
Cc1ccccc1C(=O)NCCSc1c(C)[nH]c2ccccc12	3	11
Cc1ccc(C2C3=C(CC(C)(C)CC3=O)Nc3nc(SCC(C)C)[nH]c(=O)c32)cc1 (stereo not drawn)	-2	2
O=S(=O)(c1ccc2[nH]c3c(c2c1)CCCC3)N1CCc2ccccc21	-3	78*
Cc1cccc(N2C(=O)C(=O)C(=C(O)c3ccccc3)C2c2ccc(F)cc2)n1 (stereo not drawn)	-5	4
c1ccc(-c2ncc(CSc3nc4ccccc4s3)o2)cc1	5	-36
N#Cc1cccc(C(=O)N2CCCC(c3nc(CCNC(=O)C4CC4)cs3)C2)c1 (stereo not drawn)	-1	-7
Oc1ccc(Cl)cc1Sc1cc(Cl)ccc1O	.	98*
COc1ccc(O)c(C(=O)CC(=O)c2ccccc2)c1	2	50*
O=C(Nc1nnc2ccccn12)c1ccc(Cl)cc1	-10	52*
O=C(NCCn1nc(-c2ccco2)ccc1=O)c1ccc2ncsc2c1	7	8
Cn1nc(COCc2ccccc2F)c2c1CCN(C(=O)c1ccccc1)C2	-4	7
SMILES	Pf apPOL inh	mHTT CaM bind
O=c1cc(CN2CCSCC2)ccn1CC1CC1	5	-10
COc1ccc(C2c3sc(=O)[nH]c3SC3C4CCC(C4)C23)cc1 (stereo not drawn)	-4	38
COc1cc(CNc2ccc3cn[nH]c3c2)ccc1O	0	37
O=C(Nc1ccc(S(=O)(=O)Nc2ccc(F)cc2)cc1)c1ccccc1	-8	-4
O=S(=O)(Nc1ccc2c(c1)oc1ccccc12)c1ccc2ccccc2c1	.	77*
O=C1CC(c2cccs2)CC2=C1C(c1coc3ccccc3c1=O)Nc1ccccc1N2 (stereo not drawn)	-4	54*
O=C1C=CC(=O)C(C2=C3C(=O)N(CCc4ccccc4)CC(=O)N3CCC2)=C1	-5	80*
Cc1cc(C)cc(NC(=O)Cn2[nH]c3c(cnc4ccc(F)cc43)c2=O)c1	2	-9
O=C(Nc1cccn2c(C3CCC3)nnc12)c1ccccn1	-8	61*
CCOC(NC(C)=O)C(NC(C)=O)OCC (stereo not drawn)	.	-8
N#Cc1c(SCC(=O)Nc2nccs2)sc2c(O)cc(=O)[nH]c12	.	51*
COc1ccc(-c2cc3nc4c(c(=O)n3[nH]2)CCN(C(=O)c2ccc(C)c(F)c2)C4)cc1	3	32
CCOc1cc(CNC(=O)C2CCCN(c3nccc(C)n3)C2)cc(OCC)c1OCC (stereo not drawn)	-5	-6
Cc1ccc([N+](=O)[O-])cc1NC(=O)c1cccc(C(=O)Nc2cc([N+](=O)[O-])ccc2C)n1	67*	2
CC(C)(C)N=C1Nc2ncccc2NC12CCN(C(=O)COc1cccc(Cl)c1)CC2	-4	16
CCOc1ccccc1C1CC(c2ccc(F)cc2)Nc2nc(N)nn21 (stereo not drawn)	-2	72*
Cc1ccc(C)c(N2CCN(C(=O)C3CCN(c4ccncc4)CC3)CC2)c1	-3	0
Cc1cccc(C)c1NC(=O)c1cc2c(=O)n(CC(C)C)ccc2n1C	-2	-2
COc1ccc(C2/C=C\CN(C(=O)c3ccc(C)cc3)[C@@H](C)C(=O)N2Cc2ccc(F)cc2)cc1 (stereo partly drawn)	-6	93*
CC1=CC(=O)C(C(C)C)=CC1=NS(=O)(=O)c1ccc([N+](=O)[O-])cc1	-6	50
COc1ccc(C2CC(c3ccccc3)=NN2C(=O)CN2CCOCC2)cc1 (stereo not drawn)	-6	27
COCC(=O)N1CCCn2nc(-c3cccc(C)c3)cc2C1	-1	-3
CC(/C=C/c1ccc(F)cc1)=C\C(=O)O	-4	-1
CC1=NN(c2ccc(Cl)cc2)C(=O)C1	-2	68*
Nc1ccc(C(=O)N2N=C(C(F)(F)F)CC2(O)c2ccc(Br)cc2)cc1 (stereo not drawn)	-7	21
SMILES	Pf apPOL inh	mHTT CaM bind
COc1ccc(Cl)cc1NC(=O)Nc1ccc2nc(C)cc(OC)c2c1	85*	97*
O=C(Nc1ccc([N+](=O)[O-])cc1O)C1C2CC/C=C\CCC21 (stereo not drawn)	93*	40
CC(=O)NC(c1ccccc1Cl)c1ccc2cccnc2c1O (stereo not drawn)	-6	100*
COc1ccc(CC2CCN(C(=O)Nc3ccc(OC)cc3)CC2)cc1	-6	1
CCN1CCN(C(=O)C2CCN(c3nc4ccc(-c5ccsc5)nc4s3)CC2)CC1	0	67*
O=C(c1cn2c(n1)COCC2)N1CCC(Cc2ccccc2)CC1	-5	35
Cc1nnc(-c2nnc(NCc3ccccc3Cl)c3ccccc23)o1	-3	7
Cc1ccc(C(=O)N2N=C(c3ccc(Br)cc3)CC2c2ccco2)cc1 (stereo not drawn)	-3	78*
CNC(=O)N1CCCC(c2cccc(C(=O)N3CCN(c4ccccc4Cl)CC3)c2)C1 (stereo not drawn)	-1	3
O=C(Nc1ccc2nc(-c3ccco3)c(-c3ccco3)nc2c1)N1CCN(c2ccccn2)CC1	-13	66*
Brc1ccc2c(c1)C1C=CCC1C(c1ccncc1)N2 (stereo not drawn)	-7	95*
CCOc1ccc(C=C2C(=O)c3ccccc3C2=O)cc1OC	-4	11
O=[N+]([O-])c1ccc(C2Nc3cc(Br)ccc3C3C=CCC32)cc1 (stereo not drawn)	.	40
COc1ccc(S(=O)(=O)NC2CC2)cc1OC	-9	2
C=CCNCCOc1ccc(Br)cc1C	-2	54*
CN1c2ccccc2C(C)(C)C12C=Cc1cc([N+](=O)[O-])ccc1O2 (stereo not drawn)	-6	-4
Cc1cc(OCC(=O)N2N=C(C3CCCCC3)CC2(O)C(F)(F)F)ccc1Cl (stereo not drawn)	1	100*
COc1cccc(N2CCN(C(=O)C3CCN(c4nnc(-c5ccccc5)o4)CC3)CC2)c1	-2	2
